A selection: hits, their analogues and other compounds. The true share with any hit is near 9.2%.
NPC1 promoter act: qHTS Assay for NPC1 Promoter Activators; Huh7 NPC1 promoter luciferase reporter, 24 h; Potency, µM (highest dose often 9.22 µM), for the others: top-dose activation, most hits filed as activators; actives 2.4% (n = 320,000); also: % of control where 0% means no effect; nearly all actives have a fitted effect of over 60% in size
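Huh7 cells stably carrying NPC1 promoter–luciferase, plated in Opti-MEM with 10% FBS for 2 h, were exposed to compound in DMSO for 24 h at 37 °C; luciferase reagent was added for 10 min and luminescence read.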
ELG1 genotox: qHTS screen for small molecules that induce genotoxicity in human embryonic kidney (HEK293T) cells expressing luciferase-tagged ELG1; Potency, µM (doses to about 46 µM), without a hit: at the highest dose activity change, positive = activation, actives largely listed as activators; HEK293T ELG1-luciferase reporter, luminescence, 16 h; actives 1.3% (n = 330,000); also: % of control where 0% means no effect; nearly all actives have a fitted effect of over 60% in size
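Step 1: seed 2,000 HEK293T ELG1-luciferase cells per well. Step 2: add compound or DMSO, incubate 16 hr at 37 °C. Step 3: ONE-Glo, 30 min at room temperature, read luminescence.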
ELG1 repair inh: qHTS screen for small molecules that inhibit ELG1-dependent DNA repair in human embryonic kidney (HEK293T) cells expressing luciferase-tagged ELG1; actives 2.3% (n = 330,000); AID 504467, 2011; HEK293T ELG1-luciferase reporter, luminescence, 16 h; DNA damage induced by 5-fluorouridine; Potency, µM (highest dose often 46.1 µM), for inactives: at the top dose activity change, negative = inhibition, actives largely listed as inhibitors; also: % is scaled to controls: 0 for no effect and ±100 for the full control effect; nearly all actives have a fitted effect of over 55% in size
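Step one: seed 2,000 cells per well. Step two: pin-transfer compound or DMSO alongside 5-fluorouridine. Step three: incubate 16 hr, 37 °C, 5% CO2. Step four: add ONE-Glo, wait 30 min, read luminescence.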
SMN2 splice up: qHTS Assay for Enhancers of SMN2 Splice Variant Expression. actives 2.8% (n = 210,000). HEK293 SMN2-luciferase splicing reporter, luminescence, 30-36 h. Potency, µM (series often up to 46.1 µM), inactives show at the top dose activity change, positive = activation, hits mostly activators; also: % of control where 0% means no effect; nearly all actives have a fitted effect of over 55% in size
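qHTS luciferase splicing reporter: luminescence rises when SMN2 exon 7 is included in transfected HEK293 cells. Compound exposure lasted 30-36 h at 37C, with 4.5 mM final sodium butyrate as control, followed by a ONE-Glo read.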
FLuc modulator: qHTS profiling assay for firefly luciferase inhibitor/activator using purifed enzyme and Km concentrations of substrates (counterscreen for miR-21 project) | purified FLuc, Km substrates, luminescence inhibition | Potency, µM (series often up to 57.5 µM), inactives show at the top dose activity change, negative = inhibition, actives largely listed as inhibitors | actives 6.9% (n = 360,000);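 also: plate controls were vehicle for no effect and reference inhibitor for full effect; nearly all actives have a fitted effect of over 55% in size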
Target sequence (P08659 whole entry, looked up): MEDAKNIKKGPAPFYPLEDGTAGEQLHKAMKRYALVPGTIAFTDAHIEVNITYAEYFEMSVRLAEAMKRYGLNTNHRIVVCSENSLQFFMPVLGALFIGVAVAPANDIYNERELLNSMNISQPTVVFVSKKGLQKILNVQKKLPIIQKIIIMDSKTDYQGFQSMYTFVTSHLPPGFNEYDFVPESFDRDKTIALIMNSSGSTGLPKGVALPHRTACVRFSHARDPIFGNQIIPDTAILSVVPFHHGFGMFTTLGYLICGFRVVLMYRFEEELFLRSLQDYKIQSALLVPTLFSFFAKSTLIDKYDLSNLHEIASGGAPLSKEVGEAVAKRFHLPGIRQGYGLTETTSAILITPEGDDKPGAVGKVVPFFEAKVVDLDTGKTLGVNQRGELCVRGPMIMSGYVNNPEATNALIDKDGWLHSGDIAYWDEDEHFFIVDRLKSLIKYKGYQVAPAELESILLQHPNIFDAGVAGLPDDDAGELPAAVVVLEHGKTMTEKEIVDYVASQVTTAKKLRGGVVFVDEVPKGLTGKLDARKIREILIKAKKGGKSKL
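Purified P. pyralis luciferase, 10 nM final, with Km-level 10 uM D-luciferin and 10 uM ATP in 50 mM Tris acetate pH 7.5, 10 mM Mg acetate, 0.01% Tween-20, 0.05% BSA; 6-point qHTS titration about 60 µM downward; luminescence read.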
Rab9 promoter act: qHTS Assay for Rab9 Promoter Activators | Huh7 Rab9 promoter-luciferase reporter, luminescence, 24 h | Potency, µM (highest dose often 9.22 µM), without a hit: top-dose activation, negative = inhibition, actives largely listed as activators | actives 2.8% (n = 320,000); also: % of control where 0% means no effect; nearly all actives have a fitted effect of over 60% in size
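Quantitative HTS format; Huh7 Rab9-luciferase reporter cells (1500/well) receive compound 2 h post-plating, incubate 24 h at 37 °C, then get luciferase reagent for 10 min before luminescence reading.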
Active calls of the source: *; [ ] = dose if it differs, or a comment. Calls follow the shape of the dose curve; as a rule, active = well fitted curve in the direction sought with a large enough effect; inconclusive = small, poorly fitted or top-dose-only effect, or another doubt; inactive = no such curve, though single readings can be large; an effect the other way counts as inactive or inconclusive. Potency is read from the fitted curve at half-maximal effect.

What do the screens show for `COc1cc(C(=O)OCC(=O)NC(N)=O)cc(CN2C(=O)c3ccccc3C2=O)c1OC`?
NPC1 promoter act: -3%; ELG1 genotox: -4%; ELG1 repair inh: -12%; FLuc modulator: 7%; Rab9 promoter act: -3%

Results for COc1ccc(NC(=O)O/N=C/c2ccccc2Cl)cc1 ?
NPC1 promoter act: 4%; ELG1 genotox: 16%; ELG1 repair inh: inconclusive; FLuc modulator: 30µM*; Rab9 promoter act: -2%

How did CCc1ccc(-c2nc(SCC(=O)N(CC)C3CCS(=O)(=O)C3)n[nH]2)cc1 (centres undefined) do in these assays?
NPC1 promoter act: 21%; ELG1 genotox: 9%; ELG1 repair inh: inconclusive; FLuc modulator: 3.4µM*; Rab9 promoter act: inconclusive

How did COc1ccc(C)cc1NC(=O)c1sc2nc(-c3ccc(F)cc3)cn2c1C do in these assays?
FLuc modulator: 3%

Results for COc1ccc(N2CC(C(=O)NC3CCCCC3)CC2=O)cc1 (centres undefined) ?
NPC1 promoter act: 1%; ELG1 genotox: 2%; ELG1 repair inh: inconclusive; FLuc modulator: 0%; Rab9 promoter act: -1%

What do the screens show for `CC(C)C(C(=O)O)N1C(=O)/C(=C/c2cccn2C)SC1=S` (centres undefined)?
NPC1 promoter act: 1%; ELG1 genotox: 2%; ELG1 repair inh: -1%; SMN2 splice up: -6%; FLuc modulator: 21µM*; Rab9 promoter act: 3%

How did Nc1nncn1C(=O)c1cccs1 do in these assays?
NPC1 promoter act: -5%; ELG1 genotox: -3%; ELG1 repair inh: 0%; SMN2 splice up: -18%; FLuc modulator: 0%; Rab9 promoter act: 2%

Results for Cc1cc(C(=O)CSc2ccc(F)cc2)cc(C)c1OC(=S)N(C)C ?
NPC1 promoter act: inconclusive; ELG1 genotox: 1µM*; ELG1 repair inh: inconclusive; SMN2 splice up: -51%; FLuc modulator: 0.67µM*; Rab9 promoter act: inconclusive

How did O=C(Cc1ccccc1)Nc1ccc(N2CCCCC2)cc1 do in these assays?
NPC1 promoter act: 1.8µM*; ELG1 genotox: 3.3µM*; ELG1 repair inh: inconclusive; SMN2 splice up: 11µM*; FLuc modulator: 6µM*; Rab9 promoter act: inconclusive

How did Cn1c(COc2ccc(C(=O)O)cc2)nc2ccccc21 do in these assays?
NPC1 promoter act: -4%; ELG1 genotox: 0%; ELG1 repair inh: 13%; FLuc modulator: -20%; Rab9 promoter act: 0%[1.84 µM]

How did O=C(NCc1ccc2c(c1)OCO2)c1cc(-c2ccc(Cl)cc2Cl)on1 do in these assays?
NPC1 promoter act: 2%; ELG1 genotox: -4%; ELG1 repair inh: 10%; SMN2 splice up: -4%; FLuc modulator: 12µM*; Rab9 promoter act: 0%

Results for CCOc1ccccc1NC(=O)CN1C=NS(=O)(=O)c2ccccc21 ?
FLuc modulator: -3%

What do the screens show for `Cc1ccc(NC(=O)CSc2nnc(-c3cccnc3)n2-c2ccc(C)cc2)cc1`?
NPC1 promoter act: -1%; ELG1 genotox: 4%; ELG1 repair inh: inconclusive; SMN2 splice up: 11%; FLuc modulator: 1%; Rab9 promoter act: -1%

What do the screens show for `OCc1cn(-c2ccccc2)nc1-c1ccc2c(c1)OCCO2`?
NPC1 promoter act: inconclusive; ELG1 genotox: 5%; ELG1 repair inh: inconclusive; SMN2 splice up: -26%; FLuc modulator: 21µM*; Rab9 promoter act: inconclusive

Results for O=C(CNc1cccc(F)c1)N1CCc2ccccc2C1 ?
NPC1 promoter act: 3.2µM*; ELG1 genotox: inconclusive; ELG1 repair inh: inconclusive; FLuc modulator: 13µM*; Rab9 promoter act: 4.5µM*

Results for Cc1cc(NCc2ccccn2)n2ncc(-c3ccccc3)c2n1 ?
NPC1 promoter act: 0.5µM*; ELG1 genotox: inconclusive; ELG1 repair inh: inconclusive; FLuc modulator: 4.3µM*; Rab9 promoter act: inconclusive

Results for CCOC(=O)c1c(C)[nH]c(C(=O)Cn2c(=O)c3c(ncn3CC)n(Cc3ccccc3)c2=O)c1C ?
NPC1 promoter act: -4%; ELG1 genotox: -2%; ELG1 repair inh: 21µM*; SMN2 splice up: 26%; FLuc modulator: 1%; Rab9 promoter act: 3%

How did O=C(Nc1ccc2c(c1)oc1ccc(S(=O)(=O)N3CCCC3)cc12)C1CC1 do in these assays?
NPC1 promoter act: -4%; ELG1 genotox: -7%; ELG1 repair inh: 16µM*; SMN2 splice up: 3%; FLuc modulator: 3%; Rab9 promoter act: -6%

What do the screens show for `CCN(CCCNC(=O)CN1C(=O)COc2ccc(S(=O)(=O)N3CCC(C)CC3)cc21)Cc1ccccc1`?
NPC1 promoter act: -3%; ELG1 genotox: 2%; ELG1 repair inh: inconclusive; FLuc modulator: 2%; Rab9 promoter act: -3%

What do the screens show for `COc1ccc(C(=O)O/N=C(\N)c2ccccc2)cc1OC`?
NPC1 promoter act: 2.8µM*; ELG1 genotox: 21µM*; ELG1 repair inh: inconclusive; FLuc modulator: 11µM*; Rab9 promoter act: 3.5µM*

Results for CSc1ccc(/C=C/c2cc(=O)c3ccccc3[nH]2)cc1 ?
NPC1 promoter act: 15%; ELG1 genotox: 13%; ELG1 repair inh: inconclusive; SMN2 splice up: 17%; FLuc modulator: inconclusive; Rab9 promoter act: inconclusive

What do the screens show for `COc1ccc(-c2nnc(-c3ccc(N(C)C)cc3)o2)cc1`?
SMN2 splice up: 25%; FLuc modulator: 2.1µM*

Results for OC(c1ccc(Cl)cc1)C(O)c1nc2ccccc2[nH]1 (centres undefined) ?
NPC1 promoter act: -1%; ELG1 genotox: -2%; ELG1 repair inh: -3%; SMN2 splice up: -9%; FLuc modulator: -1%; Rab9 promoter act: -5%

What do the screens show for `COc1ccc(NC(=O)CSc2nc3ccccc3c(=O)n2CCC(=O)NC2CCCCC2)c(OC)c1`?
FLuc modulator: 2%

Screening data from PubChem BioAssay.
